USP28 block – human USP28 deubiquitinase inhibition; Q96RU2; purified USP28, Ub-rhodamine cleavage fluorescence, 30 min; inhibition, % at 25 µM; 3% of 47,000 active
USP8 inh – blocks human USP8 ubiquitin-rhodamine cleavage. P40818. purified USP8, Ub-rhodamine cleavage fluorescence, 30 min. inhibition, % at 20 µM. 4.2% of 47,000 active
Target sequence (P40818 whole entry, looked up): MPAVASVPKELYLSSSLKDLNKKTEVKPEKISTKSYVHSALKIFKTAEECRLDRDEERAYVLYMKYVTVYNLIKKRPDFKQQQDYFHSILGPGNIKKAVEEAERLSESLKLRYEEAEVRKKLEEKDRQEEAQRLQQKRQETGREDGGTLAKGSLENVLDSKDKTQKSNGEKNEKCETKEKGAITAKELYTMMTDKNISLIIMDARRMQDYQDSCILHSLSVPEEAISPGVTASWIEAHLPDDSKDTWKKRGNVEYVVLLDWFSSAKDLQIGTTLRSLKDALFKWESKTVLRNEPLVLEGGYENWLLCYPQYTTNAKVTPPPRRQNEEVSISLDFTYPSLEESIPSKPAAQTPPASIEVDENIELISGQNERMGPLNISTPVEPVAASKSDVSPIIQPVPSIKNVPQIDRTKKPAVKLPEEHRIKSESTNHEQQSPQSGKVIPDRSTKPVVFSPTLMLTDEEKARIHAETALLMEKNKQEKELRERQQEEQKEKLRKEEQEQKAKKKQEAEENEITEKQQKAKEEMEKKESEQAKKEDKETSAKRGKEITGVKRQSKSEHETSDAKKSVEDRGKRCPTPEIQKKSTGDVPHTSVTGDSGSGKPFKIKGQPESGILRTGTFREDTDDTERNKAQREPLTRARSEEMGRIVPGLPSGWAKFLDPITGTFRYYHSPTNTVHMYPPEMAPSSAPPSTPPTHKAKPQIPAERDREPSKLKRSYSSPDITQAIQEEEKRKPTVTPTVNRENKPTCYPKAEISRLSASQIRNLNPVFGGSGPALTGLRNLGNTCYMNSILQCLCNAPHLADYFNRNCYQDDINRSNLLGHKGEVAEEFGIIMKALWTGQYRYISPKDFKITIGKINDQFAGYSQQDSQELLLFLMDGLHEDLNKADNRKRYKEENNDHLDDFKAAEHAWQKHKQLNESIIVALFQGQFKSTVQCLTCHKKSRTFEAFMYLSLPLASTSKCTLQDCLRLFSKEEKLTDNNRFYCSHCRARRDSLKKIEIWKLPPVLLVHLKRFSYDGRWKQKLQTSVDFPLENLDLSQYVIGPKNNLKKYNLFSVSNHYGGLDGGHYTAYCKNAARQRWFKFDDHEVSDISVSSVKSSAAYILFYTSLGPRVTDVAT
USP30 block – blocks human USP30 ubiquitin-rhodamine cleavage; purified USP30, Ub-rhodamine cleavage fluorescence; inhibition, % at 25 µM; 5.3% of 47,000 active; AID 1645860
USP17 inh – human USP17-like deubiquitinase inhibition; A8MUK1; purified USP17, Ub-rhodamine cleavage fluorescence, 3 h; 6.5% of 47,000 active; inhibition, % at 50 µM
* marks the source's active call; other numbers are inactive results; i = inactive; nt = no result given. Sampled rows, rich in hits. Any-hit rate of the full collection: about 13%. Cut-off read from the data, not from the text of the source: active = inhibition above about 30%; inactive = the rest.

SMILES	USP28 block	USP8 inh	USP30 block	USP17 inh
O=C(COC(=O)C(c1ccccc1)c1ccccc1)NCc1ccccc1	21.2	7.1	33.7*	24.8
Cc1cc(C2CC(=O)Nc3c2c(C)nn3-c2nc3ccccc3[nH]2)c(C)s1 (stereo unspecified)	-8.8	30.4*	-10.4	50.6*
COc1ccc(-c2cc(C(=O)OCC(=O)NCc3ccccc3OC)c3ccccc3n2)cc1	-4.0	1.5	-26.1	-5.3
COc1cccc(CC(=O)N2C[C@@H]3C[C@H](NC(=O)c4ccccc4)[C@H]2C3)c1	-136.9	-58.0	-301.1	-187.1
CC(OC(=O)c1c2c(nc3ccccc13)CCCC2)C(=O)Nc1ccc(Cl)cc1Cl (stereo unspecified)	4.5	-11.6	-5.4	30.5*
O=C(c1cccnn1)N1CCCCC1c1ncc(Cc2cccc(F)c2)o1 (stereo unspecified)	-5.6	-9.4	-13.8	-17.6
O=C(CSc1nnc(C2CC2)n1-c1ccccc1)c1ccc(F)c(F)c1	6.4	6.4	32.2*	2.8
O=C(NCc1cccc(Br)c1)c1cc2ccccn2n1	30.1*	6.1	24.8	14.9
Cc1ccc(C(=O)Nc2cnc(N3CCOCC3)nc2)cc1C	40.4*	-4.7	5.1	-3.6
CC(=O)c1ccc(N2CCN(S(=O)(=O)c3cc4c(cc3C)NC(=O)CO4)CC2)cc1	31.8*	28.7	-21.3	15.1
O=C(Cc1nc(-c2cccnc2)n[nH]1)Nc1ccc(F)c(F)c1	0.1	-7.1	-20.2	-9.9
Cn1cccc1C(=O)N1CCCC2(C1)Nc1cccnc1NC2=NC1CCCC1 (stereo unspecified)	-217.0	-265.5	i	-214.2
Cc1cccc(NC(=O)c2nn(C)c3ccccc3c2=O)c1	18.9	7.2	36.8*	64.3*
CN1CCN(Cc2nc(-c3ccc(N4CCCCC4)nc3)no2)CC1	9.6	-0.1	32.8*	-2.0
CC(=O)NC(Cc1cccc(F)c1)C(=O)NC1CCN(c2c(Cc3ccccc3)c(C)nc3ncnn23)CC1 (stereo unspecified)	-32.4	-23.9	-58.5	-30.7
O=C(COC(=O)c1ccc(Cl)cc1)Nc1ccc2[nH]c(=O)[nH]c2c1	31.0*	34.1*	74.0*	14.4
COc1ccc(N(C)S(=O)(=O)c2ccc(Cl)c(C(=O)Nc3cccc(C(C)=O)c3)c2)cc1	28.2	-0.4	-41.8	-17.1
CCOc1cc2c(cc1OCC)C(c1cc3c(cc1Br)OCO3)NCC2 (stereo unspecified)	0.6	0.3	-6.6	-6.8
O=C(CCCc1ccccc1)N1CCN(c2ccc(-c3ccc4c(c3)OCO4)nn2)CC1	19.0	16.1	30.0*	24.3
CCOc1ccc(NC(=O)CSc2nc3n[nH]c(C)c3c(=N)n2-c2ccc(OC)cc2)cc1	11.2	3.2	52.0*	8.5
O=C1CC(C(=O)Nc2ccccc2F)N=C(N2CCN(c3ccc(F)cc3)CC2)N1 (stereo unspecified)	-3.1	14.7	-0.1	2.7
CN1CCN(C2(CNC(=O)COc3ccccc3[N+](=O)[O-])CCCCC2)CC1	-8.5	-153.3	-15.1	-24.1
COc1cccc(CC(=O)NC2CCN(c3ccccc3)C2=O)c1 (stereo unspecified)	4.8	7.7	16.4	8.6
COc1ccc(NC(=O)c2ccc(Nc3nnc(C)c4ccccc34)cc2)cc1	66.3*	0.9	17.3	22.8
O=C(Nc1cccc(S(=O)(=O)NC2=NCCC2)c1)c1cc(-c2ccccc2)n[nH]1	42.5*	4.2	36.8*	38.8*
SMILES	USP28 block	USP8 inh	USP30 block	USP17 inh
Cc1cccc(NC(=O)Cn2c(C)nc3c(-c4ccncc4)nsc3c2=O)c1	-34.7	1.6	-52.9	-22.8
O=C(NCc1ccc(F)cc1)Nc1ccc(-c2nnc(-c3ccccc3)o2)cc1	nt	4.0	nt	71.8*
COc1ccc(-c2cc(=O)c3cc(OC(=O)C4CCCCC4)ccc3o2)cc1	6.8	15.5	1.4	-37.5
COc1ccc(C(=O)Nc2cnc(-c3ccccc3)nc2)cc1	-10.2	91.6*	-16.8	38.3*
O=C(Cn1nc2ccc(C(=O)NCc3ccccc3)cn2c1=O)Nc1ccc2c(c1)OCO2	8.0	0.5	-21.9	52.2*
CC(C)CCn1c(=O)c2ccccc2n2c(CCC(=O)NCC3CCCO3)nnc12 (stereo unspecified)	1.2	8.7	1.5	5.3
O=C(Cc1cccc(Cl)c1)NCCN1CCC(O)(c2cccc(F)c2)CC1	17.0	3.1	33.8*	7.5
COc1ccccc1NC(=O)c1cc(C2CC2)n2nccc2n1	17.9	10.6	15.6	5.5
O=C(Nc1ccc2c(c1)OCCO2)C1CCC(Cn2cnc3ccccc3c2=O)CC1 (stereo unspecified)	92.5*	3.1	16.3	-4.4
Cc1ccc(S(=O)(=O)c2cnc(SCC(=O)Nc3ccc(Cl)cc3)nc2N)cc1C	48.0*	23.3	39.4*	79.8*
COc1ccc2c(c1)CCc1c(C(=O)NCc3cccnc3)noc1-2	18.2	28.3	52.9*	47.0*
O=C1N(CC2CC2)CCN1c1ccc2c(c1)CCC2	34.2*	18.4	20.1	10.6
COc1ccc(C(=O)NCc2noc(C3CCCC3)n2)cc1OC	nt	1.5	nt	-3.9
COc1ccc(-c2nnc(N3CCC(C(=O)NC4CCCC4)CC3)o2)cc1	21.2	2.0	80.0*	74.7*
COc1cc(-c2nnc(CSc3ccc(C(F)(F)F)cn3)o2)cc(OC)c1OC	12.9	4.8	38.0*	26.5
COC(=O)c1cc(Br)c(NC(=O)c2ccco2)cc1OC	16.8	-0.6	19.7	39.5*
COc1cccc(OCCCn2c(CN(C)C(=O)c3ccco3)nc3ccccc32)c1	-6.8	-3.7	-20.1	-1.9
O=C(CCSc1ccccc1)Nc1ccc(-c2nc3ccccc3o2)cc1	-2.4	-4.5	-23.8	2.9
COc1ccc(C(=O)c2c[nH]c(C(=O)NCCCn3ccnc3)c2)cc1	14.3	21.0	32.7*	17.7
c1ccc(Cc2nn3c(-c4ccncc4)nnc3c3ccccc23)cc1	0.7	22.6	36.0*	48.8*
Cc1ccccc1NC(=O)CCc1c(C)c2c(C)nn(-c3ccccc3)c2n(C)c1=O	12.3	20.1	28.0	29.3
CC(C)c1ccc(OCC(=O)NCC2(N3CCN(C)CC3)CCCCC2)cc1	16.2	-3.7	30.3*	-2.2
Cc1ccc(NC(=O)Cn2cc(-c3nc(C4CC4)no3)ccc2=O)cc1	14.5	29.4	36.2*	15.1
Cc1ccc(-c2nnc(NC(=O)c3c(F)cccc3F)s2)cc1	3.0	9.3	12.3	3.1
CN(C)c1ccc(C2C3=C(CC(C)(C)CC3=O)Nc3ccccc3N2C(=O)Cc2ccccc2)cc1 (stereo unspecified)	-21.5	-7.7	-102.1	-9.1
CCN1C(=O)NC2(CCN(C(=O)COc3ccccc3)CC2)C1=O	-7.0	-0.4	-0.2	0.8
COc1ccc(C2c3[nH]c4ccccc4c3C[C@@H]3C(=O)N(CC4CCCO4)CC(=O)N23)cc1OC (stereo partly specified)	-20.0	-39.4	-49.9	-18.0
O=C(Nc1ccccc1F)NC1CCN(c2ccc(F)cc2)C1=O (stereo unspecified)	26.3	25.6	79.8*	51.4*

Source: PubChem BioAssay (Buhrlage Lab, Dana-Farber Cancer Institute and Novartis Institutes for BioMedical Research (Cambridge, Mass))
